# Screening data from PubChem BioAssay.
# In the library only some 2.3% were active in any assay of this set; here they are far more common.
# MEKK2wt PB1 HTS – raises or lowers MEK5 binding to wildtype human MEKK2 PB1 domain. Q9Y2U5. bead flow cytometry, Alexa488-MEK5 binding to MEKK2 WT; actives lie on both sides. binding response (% of control), % at 10 µM. 1.1% of 290,000 active; in the data active = binding response below about 67% or above about 130%
# MEKK2mut PB1 HTS – signal of MEK5 binding to mutant human MEKK2 PB1 domain; 0.35% of 290,000 active; percent response, % at 10 µM; bead flow cytometry, Alexa488-MEK5 binding to MEKK2 mutant; in the data active = percent response above about 24%, passing the limit was not always enough
# MEKK3 PB1 HTS – MEKK3-MEK5 PB1 interaction, increase or decrease. 1.4% of 290,000 active. Q99759. binding response (% of control), % at 10 µM. bead-based flow cytometry, Alexa488-MEK5 binding to MEKK3; actives lie on both sides; 0 = blocked by unlabeled MEK5, 100 = vehicle;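 active = binding response more than 3 SD above or below the average of its plate-row segment, actives on both sides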;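 note: Alexa488 bead fluorescence after subtracting the streptavidin-only scavenger bead signal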
# Target sequence (Q99759 whole entry, looked up): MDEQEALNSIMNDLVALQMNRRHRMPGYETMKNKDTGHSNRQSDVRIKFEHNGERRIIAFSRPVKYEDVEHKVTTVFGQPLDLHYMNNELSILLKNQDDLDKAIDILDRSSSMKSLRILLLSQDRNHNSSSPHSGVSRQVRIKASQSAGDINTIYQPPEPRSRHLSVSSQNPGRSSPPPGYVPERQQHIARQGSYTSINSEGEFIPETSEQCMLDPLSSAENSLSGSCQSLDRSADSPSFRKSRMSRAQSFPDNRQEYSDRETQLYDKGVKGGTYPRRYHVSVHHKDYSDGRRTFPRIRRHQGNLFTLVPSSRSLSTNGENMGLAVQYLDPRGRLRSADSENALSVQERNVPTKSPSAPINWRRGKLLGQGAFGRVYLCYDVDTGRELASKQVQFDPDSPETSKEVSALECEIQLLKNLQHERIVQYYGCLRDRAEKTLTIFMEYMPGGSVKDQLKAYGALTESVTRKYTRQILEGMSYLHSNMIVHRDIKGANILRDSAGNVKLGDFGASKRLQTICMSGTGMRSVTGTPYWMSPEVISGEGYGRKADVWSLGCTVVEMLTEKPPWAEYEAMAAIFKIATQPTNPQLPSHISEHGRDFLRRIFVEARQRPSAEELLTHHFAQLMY
# UBC13 polyUb – blocks human UBC13 polyubiquitin chain formation | AID 485273 | P61088 | inhibition, % at 20 µM | 0.47% of 330,000 active | TR-FRET; in the data active = inhibition above about 45%, passing the limit was not always enough
# MEKK2wt confirm – raises or lowers MEK5 binding to wildtype human MEKK2, retest | 2.4% of 5,900 active | shares compounds with MEKK3 PB1 HTS | binding response (% of control), % at 10 µM | bead flow cytometry, Alexa488-MEK5 binding to MEKK2 WT; actives lie on both sides | AID 1892; in the data active = binding response below about 16% or above about 210%; inactive = in between
# MEKK2mut-MEK5 – signal of MEK5 binding to mutant human MEKK2, retest | shares compounds with MEKK3 PB1 HTS | bead flow cytometry, Alexa488-MEK5 binding to MEKK2 mutant | percent response, % at 10 µM | 2% of 5,900 active | AID 1893; in the data active = percent response mostly above about 71%, no sharp cut-off; inactive = mostly below about 38%;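 note: higher means compound restores mutant binding toward wildtype level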
# MEKK3 confirm – confirmation of inhibitors of MEK5 binding to human MEKK3; shares compounds with MEKK3 PB1 HTS; bead flow cytometry, Alexa488-MEK5 binding to MEKK3; active compounds read low; binding response (% of control), % at 10 µM; 1.8% of 5,900 active;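 active = binding response below 72% of control, or above a set upper limit, though filed actives all read lower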;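 note: 100% = DMSO only wells and 0% = binding blocked by excess unlabeled MEK5; lower values mean stronger disruption of MEK5 binding to MEKK3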
# The depositor's hits bear a star; · = no result given; [ ] = remark or other dose.
SMILES,MEKK2wt PB1 HTS,MEKK2mut PB1 HTS,MEKK3 PB1 HTS,UBC13 polyUb,MEKK2wt confirm,MEKK2mut-MEK5,MEKK3 confirm
CCC(C)(C)NC(=O)c1cc([N+](=O)[O-])ccc1N1CCOCC1,113,1,157*,-6,100,-7,100
CCCCN(C(=O)/C=C/c1ccco1)c1c(N)n(CCC)c(=O)[nH]c1=O,102,3,105,14,·,·,·
O=C(NCCC1=CCCCC1)C(=O)NCc1ccccc1,99,-1,108,-10,·,·,·
CC(=O)N1CCN(S(=O)(=O)c2cccc(C(=O)OCc3ccc(C(C)(C)C)cc3)c2)CC1,·,·,·,13,·,·,·
COc1ccc(N2CCN(C(=O)CSc3ccc(C)cc3)CC2)cc1,114,0,130*,5,107,6,104
CC(=O)Nc1ccc(S(=O)(=O)N(C)CC(=O)OCC(=O)N(C)c2ccccc2)cc1,103,5,96,-1,·,·,·
CCS(=O)(=O)N1N=C(c2cccc(NS(C)(=O)=O)c2)CC1c1ccccc1 (configuration not stated),·,·,·,-1,·,·,·
O=C(CC1(CC2=NS(=O)(=O)c3ccccc3N2)CCCC1)NCCc1ccccc1,107,7,102,1,·,·,·
NC(=O)COC(=O)c1oc2ccccc2c1CSc1ccc(Cl)cc1,114,1,157*,10,104,1,102
CCOC(=O)CNC(=O)CSc1nnc(Cn2cnc3ccccc32)n1C,118,6,126*,-2,103,2,102
CCOc1ccc(C(=O)NNC(=O)C2CC(=O)N(c3ccc(C)cc3)C2)cc1 (configuration not stated),·,·,·,-12,·,·,·
Cc1occc1C(=O)NNC(=O)c1ccc(F)cc1,-1.0*[inhibitor],-17,0.0*[inhibitor],6,104,2,103
CCN(CC)C(=O)C1CCN(Cc2ccc(OCc3ccccc3)c(OC)c2)CC1,104,7,97,4,·,·,·
COc1ccccc1C(=O)NC(=O)COC(=O)c1cccc(C)c1O,·,·,·,32,·,·,·
NNc1cc(C(=O)O)ccc1Cl,61*[inhibitor],-17,55*[inhibitor],-14,100,-4,101
O=C1c2ccccc2C(=O)C12OC2c1cccc2ccccc12 (configuration not stated),107,1,157*,-47,103,2,103
Cc1cc(C2=NNC(=NC3CC3)SC2)c(C)n1-c1c(C)n(C)n(-c2ccccc2)c1=O,101,0,104,-11,·,·,·
CCC(C)(C)n1nnnc1C(c1cccnc1)N1CCN(c2cccc(C(F)(F)F)c2)CC1 (configuration not stated),120,7,123*,-3,101,-2,102
COc1ccc(-c2c(C)n([O-])c3c([n+]2=O)CCCCC3)cc1,104,-1,135*,1,103,2,102
CCCCN(CC)CCNC(=O)c1nn(-c2ccc(OC)cc2)c(=O)c2c1c1ccccc1n2C,144*,16,107,22,134,25,111
COc1ccc(CCNC(=O)CSc2nn(-c3ccccc3)c(=S)s2)cc1OC,105,0,148*,-12,107,-3,106
O=S(=O)(Cc1ccccc1)N1CCC(N2CCN(c3ccccc3)CC2)CC1,117,5,133*,1,111,4,104
CCn1c(C)[n+](Cc2ccccc2)c2ccc(Cl)cc21,5.0*[inhibitor],-46,3.0*[inhibitor],4,100,4,103
Cc1c(NC(=O)/C(=C\c2ccccc2)NC(=O)c2ccccc2)c(=O)n(-c2ccccc2)n1C,125,8,130*,4,102,0,101
Cc1ccc(C(=O)NCC(=O)OCCOc2ccccc2Cl)cc1,·,·,·,-6,·,·,·
SMILES,MEKK2wt PB1 HTS,MEKK2mut PB1 HTS,MEKK3 PB1 HTS,UBC13 polyUb,MEKK2wt confirm,MEKK2mut-MEK5,MEKK3 confirm
CCN(CC(=O)NC)S(=O)(=O)c1ccc(C)cc1,95,2,96,0,·,·,·
C[C@@H](C(=O)NNC(=O)c1ccc(Cl)cc1)N1C(=O)C2CC=CCC2C1=O (some centres not stated),·,·,·,-2,·,·,·
COc1ccccc1NC(=O)c1ccc(NC(=O)COC(=O)C2CCCCC2)cc1,112,1,137*,0,106,-1,108
Cc1cc(C)cc(NC(=O)c2ccc(S(=O)(=O)C(F)F)cc2)c1,110,1,144*,-1,107,6,103
CCC1CCCCN1CCCNC(=O)C1CCCN(c2ncnc3c2nc2n3CCCCC2)C1 (configuration not stated),99,3,96,35,·,·,·
CCC[C@@H](CN[C@@H](CNC)C(C)C)NCCCCc1ccccc1,119,-3,104,6,·,·,·
COc1ccc(N(C)C(=O)c2oc(=O)c3ccccc3c2-c2ccccc2)c(OC)c1,117,28,126,-1,·,·,·
CN1CCN(c2ccccc2NC(=O)c2ccc(-c3ccc(Br)cc3)o2)CC1,125,13,104,13,·,·,·
COC(=O)c1c(-c2ccccc2)c[nH]c1C,90,-8,94,-11,·,·,·
COc1ccc(Nc2cc(C(=O)NCc3ccco3)c3ccccc3n2)c(OC)c1,107,1,133*,-8,99,0,101
N#CCSc1nc2ccccc2c(=O)n1CCCC(=O)NCc1ccco1,96,-5,95,2,·,·,·
COCc1c(C(=O)Nc2cccc(S(=O)(=O)N3CCCCC3)c2)oc2ccccc12,·,·,·,8,·,·,·
C/C(=N\NC1=NCCN1)c1ccc(N)c([N+](=O)[O-])c1,59,-31,46*[inhibitor],-76,108,5,105
Cc1ccc(NC(=O)c2ccc(Cl)c(S(=O)(=O)N3CCCCCC3)c2)nc1,·,·,·,2,·,·,·
COc1ccccc1NS(=O)(=O)c1cccc(C(=O)N/N=C2\CC(=O)CC(C)(C)C2)c1,102,-1,142*,1,102,2,102
NNc1nc2c(Cl)ccc(Cl)c2s1,97,-2,102,-8,·,·,·
O=C(COc1ccc(Cl)cc1Br)N1CCN(c2ccccc2)CC1,103,5,101,6,·,·,·
